# Most compounds without a hit are left out; they make up all but 6.8% or so of the library.
# C diff growth – inhibitors of Clostridium difficile growth; Clostridium difficile clinical isolate growth, OD600, 24 h; hits give low values; growth activity, negative = inhibition, % at 16 µg/mL (by protocol); 86,000 tested, 0.25% active; AID 1259249;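 active means mean growth activity at or below -80% and every replicate also at or below -80%; inconclusive means mean at or below -80% but some replicate above -80%; inactive means mean growth activity above -80%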;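 further: 0% = DMSO wells and -100% = levofloxacin 16 µg/mL wells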
# Pf Dd2 inh – blocks growth of Plasmodium falciparum Dd2 parasites; P. falciparum Dd2 growth, SYBR Green, 72 h; hits give low values; activity change, % at 10 µM; 94,000 tested, 2.3% active; in the data active means activity change below about -80%; inconclusive means no clear call, values can overlap the other calls
# T cruzi growth-1 – inhibitors of T. cruzi proliferation. inhibition, % at 8.34 µM. 77,000 tested, 5.9% active. T. cruzi beta-gal in NIH3T3, GalScreen luminescence, 90 h;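 active means mean inhibition above about 93%, with at least 55% of replicates each passing it, limit read from the data, passing the limit was not always enough; inconclusive means only one of those two conditions holds; inactive means neither condition holds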
# T cruzi growth-2 – Trypanosoma cruzi proliferation inhibition; shares compounds with T cruzi growth-1; T. cruzi beta-gal in NIH3T3, GalScreen luminescence, 90 h; inhibition, % at 8.35 µM; 5,600 tested, 72% active; AID 651739;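 active means mean replicate inhibition above about 95% and at least 55% of replicates individually reaching it, limit read from the data; inconclusive means only one of the two criteria is met; inactive means neither criterion is met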
# T cruzi growth-3 – Trypanosoma cruzi proliferation inhibition. AID 651740. T. cruzi beta-gal in NIH3T3, GalScreen luminescence, 90 h. 5,600 tested, 21% active. inhibition, % at 2.09 µM. shares compounds with T cruzi growth-1;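 active means mean inhibition above about 95%, with at least 55% of replicates also reaching it, limit read from the data; inconclusive means meets just one of the two conditions; inactive means meets neither condition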;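 further: plate controls were neutral control median for no effect and positive control median for full effect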
# NIH3T3 tox – cytotoxicity in mouse NIH/3T3 fibroblasts; shares compounds with T cruzi growth-1; NIH/3T3 viability, CellTiter-Glo ATP luminescence, 90 h; cytotoxicity (signal decrease), % at 8.35 µM; 5,600 tested, 14% active; AID 651742;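 active means mean signal decrease across replicates above about 35% based on untreated-well scatter, with enough replicates individually passing, limit read from the data; inconclusive means no rule stated though some were filed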;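 further: 0% = median of neutral control wells and 100% = median of positive control wells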
# NIH3T3 tox 2 – kills mouse NIH/3T3 fibroblasts; shares compounds with T cruzi growth-1; inhibition, % at 24.9 µM; NIH/3T3 viability, CellTiter-Glo ATP luminescence, 90 h; 5,600 tested, 56% active;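 active means mean loss of cell viability signal at or above a set limit, and enough replicates individually reaching it; inconclusive means meets only the mean limit or only the replicate share; inactive means meets neither condition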;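 further: 0% = median of neutral control wells and 100% = median of positive control wells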
# * hit, by the source's call; ? = inconclusive; / = no result given; ! = a repeat was not active.
SMILES,C diff growth,Pf Dd2 inh,T cruzi growth-1,T cruzi growth-2,T cruzi growth-3,NIH3T3 tox,NIH3T3 tox 2
CN1c2ccc(-c3ccccc3F)cc2[C@@H]2[C@@H](CCN2C(=O)c2ccccn2)[C@H]1CO,-7,-54,116*,106*,55,-1,24
COc1cccc(-c2ccccc2[C@@H]2[C@@H](CO)N(C(=O)Cc3ccccc3)[C@H]2C#N)c1,12,-17,/,/,/,/,/
C[C@@H]1CCCCO[C@@H](CN(C)C(=O)c2ccccc2)[C@@H](C)CN([C@H](C)CO)C(=O)c2cc(NC(=O)Nc3ccc(C(F)(F)F)cc3)ccc2O1,-10,2,117,/,/,/,/
O=C(CC(F)(F)F)N1C[C@@H]2[C@H](c3ccccc31)[C@H](CO)N2C(=O)Cc1cccnc1,-1,-29,-53,/,/,/,/
O=C(C1CCCCC1)N1C[C@@H]2[C@H](c3ccccc31)[C@@H](CO)N2C(=O)c1ccccc1F,3,-17,8,/,/,/,/
CC1C=NC(S(=O)(=O)N2CC[C@H]3[C@@H](CO)N(C)c4ccc(-c5cccc(F)c5)cc4[C@H]32)=N1 (stereo partly drawn),-13,-9,89,/,/,/,/
C[C@@H]1CN([C@@H](C)CO)C(=O)c2cc(C#Cc3cccc(F)c3)cnc2O[C@H]1CN(C)C(=O)C1CCCCC1,-1,-52,117*!,105*,61,13,92*
C[C@@H]1CN([C@H](C)CO)C(=O)c2cccc(NS(=O)(=O)c3ccc(Cl)cc3)c2O[C@@H]1CN(C)CC1CCCCC1,15,-16,29,/,/,/,/
COc1ccc(NC(=O)Nc2ccc3c(c2)C(=O)N([C@@H](C)CO)C[C@H](C)[C@@H](CN(C)Cc2ccc(Cl)c(Cl)c2)OCCCC[C@H](C)O3)cc1,0,-29,124*,99*,113*,16,21
C[C@@H]1CN([C@H](C)CO)C(=O)c2cc(C3=CCCCC3)cnc2O[C@@H]1CN(C)Cc1ccncc1,-25,-5,/,/,/,/,/
CC(=O)NC[C@@H]1[C@@H](c2ccc(C3=CCCCC3)cc2)[C@@H](CO)N1C(=O)C1CC1,-1,-17,/,/,/,/,/
CN(C)C(=O)c1ccc(-c2ccc3c(c2)[C@@H]2[C@@H](CCN2C(=O)C2CCC2)[C@H](CO)N3C)cc1,0,0,30,/,/,/,/
CS(=O)(=O)Nc1ccc2c(c1)[C@@H]1C[C@@H](CC(=O)NCc3ccccc3)O[C@H](CO)[C@@H]1O2,/,19,20,/,/,/,/
O=S(=O)(Cc1ccccc1)N1CCCCN2[C@H](C1)[C@H](c1ccc(-c3ccccc3)cc1)[C@@H]2CO,5,-43,118*,105*,62,28,104*
C[C@@H]1CN([C@H](C)CO)C(=O)c2cc(-c3ccccc3)cnc2O[C@@H]1CN(C)C(=O)Nc1ccccc1F,-6,-4,-98,/,/,/,/
CN(C)CCCNC(=O)C[C@H]1CC[C@@H]2[C@@H](COc3ccc(NC(=O)c4ccc5c(c4)OCO5)cc3C(=O)N2C)O1,2,2,-27,/,/,/,/
CCS(=O)(=O)N1[C@H](CO)[C@H](c2ccc(C#Cc3ccccc3F)cc2)[C@@H]1C#N,11,-79,87,/,/,/,/
N#C[C@H]1[C@@H](c2ccc(C3=CCCCC3)cc2)[C@@H](CO)N1C(=O)c1ccccn1,4,-29,103*,104*,117*,6,105*
CC(=O)N1[C@@H]2c3ccc(C4=CCCC4)c(=O)n3C[C@@H]2[C@@H](CO)[C@@H]1C(=O)Nc1ccccc1,4,/,13,/,/,/,/
COc1ccccc1C(=O)Nc1ccc2c(c1)C(=O)N(C)[C@H]1CC[C@H](CC(=O)Nc3cccc(C(C)C)c3)O[C@@H]1CO2,-9,/,?,106*,68,30,23
O=C(C[C@H]1CC[C@H](NC(=O)Nc2ccc(C(F)(F)F)cc2)[C@@H](CO)O1)NCc1cc(F)cc(F)c1,/,-39,103*,77,-24,-7,10
COc1ccc(CNC(=O)C[C@@H]2C=C[C@H](NS(=O)(=O)c3cccc(OC)c3)[C@@H](CO)O2)cc1,0,/,/,/,/,/,/
C[C@@H]1CN([C@@H](C)CO)C(=O)c2cc(NC(=O)Nc3ccc4c(c3)OCO4)ccc2O[C@H]1CN(C)Cc1ccc(-c2ccccc2)cc1,12,-27,96*,102*,91,32,82*
O=S(=O)(Cc1ccccc1)N1CCCCN2[C@H](C1)[C@H](c1ccc(-c3ccncc3)cc1)[C@@H]2CO,5,-22,-26,/,/,/,/
COc1ccc(CNC(=O)c2cc3c(c(-c4cccc(-c5cccc(C#N)c5)c4)n2)[C@H](CCO)N([S@@](=O)C(C)(C)C)C3)cc1,/,-80,90,/,/,/,/
SMILES,C diff growth,Pf Dd2 inh,T cruzi growth-1,T cruzi growth-2,T cruzi growth-3,NIH3T3 tox,NIH3T3 tox 2
CCCc1cn(CC[C@H]2CC[C@H](NC(=O)C3CCC3)[C@H](CO)O2)nn1,0,7,/,/,/,/,/
CCCC(=O)N1CCC2(CC1)CN(C(=O)C1CCCCC1)[C@H](CO)c1[nH]c3cc(OC)ccc3c12,-5,-54,/,/,/,/,/
COc1ccc(S(=O)(=O)N(C)C[C@H]2Oc3ccc(NC(=O)CCN4CCOCC4)cc3CC(=O)N([C@H](C)CO)C[C@H]2C)cc1,-4,15,35,/,/,/,/
O=C(O)CCCCCCC(=O)Nc1ccc(C2OC(CSCCO)CC(c3ccccc3)O2)cc1 (stereo not drawn),-3,/,/,/,/,/,/
Cc1ccc(S(=O)(=O)N(C)C[C@@H]2OCCCC[C@H](C)Oc3ccc(NC(=O)Nc4ccc5c(c4)OCO5)cc3C(=O)N([C@H](C)CO)C[C@H]2C)cc1,/,-75,/,/,/,/,/
Cc1ccccc1S(=O)(=O)N1CCCCN2[C@H](C1)[C@H](c1ccc(-c3ccccc3)cc1)[C@@H]2CO,2,2,107*,102*,75,0,48*
CN(C)C(=O)c1cccc(-c2ccc3c(c2)[C@H]2[C@H](CCN2S(=O)(=O)c2ccccc2)[C@@H](CO)N3)c1,3,-19,100*,96*,81,10,17
O=C(CC1CC1)N[C@H]1C[C@@H]2O[C@H](CO)CC[C@@H]2O[C@@H]1CCc1ccc(C#Cc2ccccc2)cc1,76,-75,/,/,/,/,/
O=C([C@H]1[C@H](CO)[C@H]2Cn3c(cccc3=O)[C@@H]1N2Cc1cccc(Cl)c1)N1CCCCC1,5,5,29,/,/,/,/
COCC(=O)N1CC2(C1)CN(C(=O)Nc1ccccc1F)[C@H](CO)c1c2c2ccc(OC)cc2n1C,/,-10,/,/,/,/,/
O=C(C[C@H]1CC[C@@H]2[C@H](COC[C@@H](O)CN2Cc2ccc(Oc3ccccc3)cc2)O1)N1CCN(c2ccccc2)CC1,23,-41,130*,89,70,17,91*
C[C@@H]1CN([C@@H](C)CO)C(=O)c2cc(C#CCN(C)C)cnc2O[C@@H]1CN(C)Cc1cccc(F)c1,2,-15,-38,/,/,/,/
C[C@H](CO)N1C[C@H](C)[C@H](CN(C)C(=O)Nc2ccc(F)cc2)OCCCC[C@H](C)Oc2ccc(NC(=O)Cc3ccccc3)cc2C1=O,-1,4,104*,101*,40,-21,6

# Screens deposited in PubChem by Broad Institute.
